The campaign covered roughly 2,400 compounds. About 580 (24%) were called active. The list is a sample of the results. A number with no mark means an inactive call.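 How the source made its calls: active means activity change at or above the mean plus 3 SD of buffer wells without dofetilide, per plate; inactive means the rest.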

The target in the assay is Potassium voltage-gated channel subfamily KQT member 2 (Rattus norvegicus) (UniProt O88943). Nature of the assay: KCNQ2 potentiation in CHO cells – cell-based, FluxOR thallium flux, counter-screen for hERG block protector project, confirmation (AID 1942).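 On activity change, less the hit threshold: normalized value minus buffer-control mean plus three SD of buffer wells.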 As to conditions: FluxOR thallium flux fluorescence, at 10 µM, hits give high values.
Sequence of Potassium voltage-gated channel subfamily KQT member 2 (Rattus norvegicus) (O88943 whole entry, looked up): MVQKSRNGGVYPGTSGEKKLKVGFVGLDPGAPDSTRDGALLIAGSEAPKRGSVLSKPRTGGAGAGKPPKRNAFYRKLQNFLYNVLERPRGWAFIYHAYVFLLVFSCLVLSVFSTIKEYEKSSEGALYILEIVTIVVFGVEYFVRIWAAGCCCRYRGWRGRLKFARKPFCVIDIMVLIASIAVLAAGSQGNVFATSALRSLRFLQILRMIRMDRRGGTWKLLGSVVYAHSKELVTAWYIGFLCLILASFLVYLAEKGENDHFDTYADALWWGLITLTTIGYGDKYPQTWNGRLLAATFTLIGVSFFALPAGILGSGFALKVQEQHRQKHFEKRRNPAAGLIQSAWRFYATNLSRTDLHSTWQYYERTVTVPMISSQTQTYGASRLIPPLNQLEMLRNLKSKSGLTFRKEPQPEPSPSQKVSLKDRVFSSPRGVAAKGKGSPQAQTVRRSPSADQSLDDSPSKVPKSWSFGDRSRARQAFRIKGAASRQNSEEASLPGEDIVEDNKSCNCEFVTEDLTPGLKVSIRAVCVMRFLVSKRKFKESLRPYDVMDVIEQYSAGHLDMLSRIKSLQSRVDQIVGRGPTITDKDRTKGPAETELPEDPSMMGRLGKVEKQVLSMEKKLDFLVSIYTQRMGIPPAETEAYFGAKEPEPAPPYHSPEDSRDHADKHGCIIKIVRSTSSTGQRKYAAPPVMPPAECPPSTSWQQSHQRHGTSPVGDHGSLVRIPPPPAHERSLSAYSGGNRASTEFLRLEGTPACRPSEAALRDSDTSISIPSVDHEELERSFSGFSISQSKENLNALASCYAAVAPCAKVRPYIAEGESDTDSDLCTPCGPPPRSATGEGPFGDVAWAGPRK
As for `O=C1NC(=O)N(c2ccccc2)C(=O)/C1=C/c1ccc(Sc2ccccc2)o1`, the activity change was -16.9%. The same measure, in the same setting: for `O=C1NC(=O)C(=Cc2ccc(-c3cc(Cl)ccc3[N+](=O)[O-])o2)C(=O)N1` the value was -15.8%. As for `O=C(Cn1ncc2c3ccccc3n(Cc3ccccc3F)c2c1=O)N1CCC2(CC1)OCCO2`, the activity change is 37% (active).

In the case of `O=C1NC(=O)N(CCNc2ncc(C(F)(F)F)cc2Cl)C(=O)C1Cc1ccc(Cl)cc1` (stereo not given), the activity change is -25.6%. Turning to `O=C1NC(=S)N(c2ccc(F)cc2)C(=O)/C1=C/c1ccco1`, the activity change was 0.7% (active).

Regarding `COc1ccc(OC)c(N2C(=O)/C(=C/c3ccco3)C(=O)NC2=S)c1`, the activity change was -13.8%. Regarding `CC/C(=C\C=C\[C@@H]1C=C[C@@H]2CCC[C@H]2[C@@H]1C(=O)c1ccc[nH]1)[C@@H]1O[C@@H]([C@@H](C)C(=O)O)CC[C@@H]1C`, the activity change, less the hit threshold was 166% (active). As for `COc1ccc(CN2CCCC(C(=O)c3sccc3C)C2)cc1O` (stereo not given), the activity change, less the hit threshold was -26.3%. Regarding `O=c1c2ccccc2[nH]c(=S)n1-c1ccc2c(c1)OCCO2`, the activity change, less the hit threshold was -18.7%. Consider `COc1ccc(-c2nc(CSCC(=O)N3CCC4(CC3)OCCO4)c(C)o2)cc1OC`, for which the activity change is -18.2%. As for `C=CCN1C(=O)/C(=C/c2ccc(Br)s2)C(=O)NC1=S`, the activity change is -20.2%.

As to `O=C(O)CCC(=O)NCCC1=c2ccccc2=N/C1=C\c1c(O)n(Cc2ccc(F)cc2)c(=S)[nH]c1=O`, the activity change was -17.9%. Consider `CCOC(=O)c1c(NS(=O)(=O)c2ccccc2)n(CCCOC)c2nc3ccccc3nc12`, for which the activity change, less the hit threshold was -27.8%.

As to `COc1cccc(OC)c1C(=O)Nc1nc(N)n(-c2ccccc2)n1`, the activity change, less the hit threshold is -9.7%. As for `Cc1ccccc1N1C(=O)/C(=C/c2ccco2)C(=O)NC1=S`, the activity change is -6.4%.

For `O=C(COc1ccc(Br)cc1)N1CCN(Cc2ccc3c(c2)OCO3)CC1`, the activity change, less the hit threshold is -18.6%.

On to `COc1ccc2c(c1)/C(=C/c1cnc[nH]1)C(=O)N2`, for which the activity change, less the hit threshold was 0.2% (active).

Take `N#CCCn1cc(C(=O)Nc2ccccc2Cl)c(-c2ccc(F)cc2)n1`: the activity change, less the hit threshold was -16.8%. The same measure, in the same setting: the figure for `CN(C)C(=O)O/N=C(\N)COc1ccc(C(C)(C)C)cc1` is -13%. `O=c1[nH]c(=S)[nH]c(O)c1/C=C1/C=c2ccccc2=N1`: the activity change is -27.3%.

Values taken from PubChem BioAssay AID1942 (Johns Hopkins Ion Channel Center, 2009).
